Assay outcomes (PubChem)
Only some compounds are listed: those with a hit (about 7.9% of all), similar ones and a draw of the others.
Marburg entry inh = inhibitors of Marburg virus binding or cell entry | Marburg virus pseudotyped entry inhibition, cell reporter | Potency, µM (doses to about 37.8 µM), inactives show at the top dose activity change, negative = inhibition, most hits filed as inhibitors | hit rate 1.8% among 300,000 | AID 540276; calls by dose curve; tested in HEK293 cells; also: potency is read from the fitted curve at half-maximal effect
HCV inh = HCV inhibition. Huh7.5.1 HCVcc-Cre infection, luciferase reporter, 44 h. Potency, µM (top dose mostly 41.8 µM), for inactives: at the top dose activity change, negative = inhibition, most hits filed as inhibitors. hit rate 3.4% among 340,000; active = well fitted inhibition curve with a large enough effect; inconclusive = small, poorly fitted or top-dose-only effect, or another doubt; inactive = no such curve, though single readings can be large or run the other way; also: potency is read from the fitted curve at half-maximal effect
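Cells (1,000/well) were plated 4 h before compound, then infected with HCVcc-Cre virus (~0.5 moi). After 44 h further culture, infection was read as luciferase luminescence following a 15 min substrate incubation at room temperature.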
FMDV inh = foot and mouth disease virus antiviral activity; FMDV antiviral cell-based qHTS; Potency, µM (top dose mostly 57.9 µM), inactives show at the highest dose activity change, negative = inhibition, usual class: inhibitors; hit rate 1.2% among 410,000; calls by dose curve; tested in HEK293T cells; also: read-out not given here; potency is read from the fitted curve at half-maximal effect; nearly all actives have a fitted effect of over 45% in size
HCMV inh = human cytomegalovirus inhibition; HFF cells, HCMV-luciferase reporter, 72 h; stronger effect = lower value; activity change, negative = inhibition, % at 57.5 µM; hit rate 4.5% among 410,000; in the data active = activity change below about -60%; inconclusive = no clear call, values can overlap the other calls; inactive = above about -39%
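Two compound doses tested in HFFs infected with HCMV-luciferase, MOI 1 PFU/cell, 72 h at 37C. Lysate luminescence read with OneGlo; data normalized against buffer-only and 10uM Salinomycin inhibitor controls.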
Lassa entry inh = Lassa virus entry inhibition; Lassa virus pseudotype entry inhibition, cell reporter; Potency, µM (doses to about 37.9 µM), inactives show at the top dose activity change, negative = inhibition, most hits filed as inhibitors; hit rate 1.2% among 300,000; calls by dose curve; tested in HEK293 cells; also: potency is read from the fitted curve at half-maximal effect; nearly all actives have a fitted effect of over 50% in size
Numbers without * were called inactive; ? = inconclusive; . = no result given; + = active, no number; ! = not confirmed by another sample; [ ] = dose if it differs, or a comment. % is scaled to controls: 0 for no effect and ±100 for the full control effect.

SMILES	Marburg entry inh	HCV inh	FMDV inh	HCMV inh	Lassa entry inh
CN1/C(=C\C(=O)COC(=O)c2ccc(O)cc2)C(C)(C)c2ccccc21	.	?	-27.7%	-20.9	.
Cc1csc2nc(COc3ccccc3NC(=O)c3ccccc3Cl)cc(=O)n12	7.0%[46.1 µM]	.	-22.6%	2.5	-3.4%[46.1 µM]
CCCN(CC(=O)Nc1ccccc1C)C(=O)C1CCN(S(=O)(=O)c2ccc(C)c(C)c2)CC1	.	.	-16.0%	-61.4*	.
CN1C[C@@H]2[C@@H]3C(=O)N(Cc4ccccc4)C(=O)[C@@H]3[C@](Cc3ccccc3)(C1=O)N2C(=O)c1ccc(C(C)(C)C)cc1	.	?	?	-97.7*	.
N=c1nc2n(cc1F)C1OC(CO)C(O)C1O2 (stereo not drawn)	-23.8%	?	-17.9%	-98.6*	-21.3%[46.1 µM]
Cc1ccccc1C1=N/C(=C/c2cccs2)C(=O)O1	.	10.4%	-16.8%	-1.7	.
COc1cc(C(=O)NC2CCCc3c2cnn3-c2ccccc2F)cc(OC)c1OC (stereo not drawn)	?	8.91µM*	?	-62.2*	-12.0%[46.1 µM]
CC(C)c1ccc(NC(=O)[C@H](NC(=O)[C@@H]2Cc3ccccc3CN2)c2ccccc2)cc1	3.98µM*	-5.5%	-8.2%	.	0.2%[46.1 µM]
CN1C(=O)c2cccc(NCCCCCCN3C(=O)c4ccccc4C3=O)c2C1=O	15.1%	6.2%	12.6µM*	30.7	-1.8%
COC(=O)c1cc2sc(C)cc2n1CC(=O)Nc1ccc(C)c(C)c1	?	.	0.1%	-27.1	.
O=C(Nc1nccs1)C12CC3CC(C1)CC(C(=O)Nc1nccs1)(C3)C2	?	?	25.1µM*	3.4	-18.4%
Brc1cccc(-c2n[nH]c(-c3ccccc3)n2)c1	-23.5%	?	3.9%	121.5	-7.2%
CC(=O)c1ccc(OCCCC(=O)Nc2cc(S(=O)(=O)N(C)C)ccc2C)cc1	-22.1%	-15.5%	4.6%	67.8	-6.6%
CCOC(=O)Nc1ccc2c(c1)N(C(=O)CCN(CC)CC)c1ccccc1S2=O (stereo not drawn)	?	-4.4%	-11.0%	51.4	17.8µM*
COc1ccc(C(=O)Nc2ccc(Cl)c(S(=O)(=O)N3CCOCC3)c2)cc1	?	8.91µM*	25.1µM*	-76.0*	?
Cc1ccc(Nc2nc(NCC3CC3)nc3ccsc23)c(C)c1	.	.	?	-82.1*	.
CC1CN=C(c2cc(Cl)c(N)c(Cl)c2)c2c3ccccc3nn21 (stereo not drawn)	.	.	.	79.2	.
Cc1sc(NC(=O)COc2ccccc2)c(C#N)c1C	?	-22.4%	11.5%	-1.0	-22.1%[46.1 µM]
O=C(c1cccc(Cl)c1)n1nc(-c2cccnc2)nc1NCc1ccccc1	4.8%[46.1 µM]	.	2.5%	8.2	?
O=C(/C=C/c1ccc([N+](=O)[O-])cc1)Nc1ncc([N+](=O)[O-])s1	5.8µM*	11.2µM*	-72.3%	-113.3*	?
CSc1nc2sc3c(c2c(=O)n1Cc1ccccc1)CCC(C(C)(C)C)C3 (stereo not drawn)	.	.	?	-13.9	-18.2%[46.1 µM]
COc1ccccc1CNS(=O)(=O)c1ccc(-c2cc(C(F)(F)F)on2)s1	.	.	-22.4%	-30.2	2.9%[46.1 µM]
COc1cccc(NC(=O)N2CCc3nc(Nc4cc(Cl)cc(Cl)c4)ncc3C2)c1	.	.	-22.6%	-66.7*	.
CCc1ccc(N/C(SC)=C(/C#N)C(N)=O)cc1	-1.9%	-19.6%	-13.1%	6.9	-1.7%
CSc1ccccc1C(=O)N1CCN(c2cccc(Cl)c2)CC1	?	?	-18.3%	47.8	5.62µM*
SMILES	Marburg entry inh	HCV inh	FMDV inh	HCMV inh	Lassa entry inh
COc1ccc(-c2n[nH]c3c2CN(C(=O)c2ccccc2)CC3)cc1	.	-6.1%	5.5%	0.0	.
COCCCNC(=S)N1CCN(c2nc(C)nc3sc4c(c23)CCCC4)CC1	.	10µM*	-22.6%	?	.
Cc1ccc2onc(CNC(=O)N(C)Cc3ccccc3)c2c1	.	.	9.0%	25.0	-2.7%[46.1 µM]
CC(C)C(NC(=O)CN(c1ccc2c(c1)OCCO2)S(=O)(=O)c1ccccc1)C(C)C	?	17.6%	-3.0%	-60.5*	20.5%[46.1 µM]
Cc1c(C(=O)N(Cc2ccc(N(C)C)cc2)CC2CCCO2)oc2ccc(Cl)cc12 (stereo not drawn)	-21.4%[46.1 µM]	.	7.7%	42.4	?
CC(=NNC(=S)N1CCC1)c1ccccn1	?	1.26µM*	10.7%	-101.1*	?
COc1ccc(C(=O)Nc2ccc(N3CCCCC3)cc2)cc1Br	-3.6%	?	8.9%	?	?
N=C(N)S/C=C\C(=O)O	.	.	6.3%	.	.
CC(=O)Oc1ccc(Cl)cc1/C=C/c1ccc2ccccc2n1	?	7.94µM*	7.6%	95.9	?
Cc1cccc(NC(=O)c2ccc(C3SCC(=O)N3CCc3ccccc3)cc2)c1C (stereo not drawn)	?	?	?	-72.1*	?
Cc1cc(C)n(-c2nc3cc(Cl)ccc3nc2N2CCN(c3cccc(C)c3C)CC2)n1	13.1%[46.1 µM]	.	-24.7%	13.9	10.1%[46.1 µM]
CCOP(=O)(OCC)C(Nc1ccccn1)c1ccc(F)cc1 (stereo not drawn)	26.9%	16.7%	-3.2%	-69.6*	26.1%
COCc1cc(C)nc(SCC[N+](C)(C)CC(=O)Nc2ccccc2)c1C#N	-2.3%[46.1 µM]	28.2%	-5.3%	-29.6	6.3%
COc1ccc(N2CCN(S(=O)(=O)c3ccc4c(c3)CCCN4C(C)=O)CC2)cc1	.	.	0.0%	-3.4	-0.4%[46.1 µM]
COc1cnc(-c2ccccn2)nc1N(C)c1ccccc1	?	10µM*	8.4%	-98.4*	?
CCCc1ccc2oc(C(=O)N(Cc3ccncc3)CC3CCCO3)c(C)c2c1 (stereo not drawn)	?	?	16.6%	-13.5	6.31µM*
COc1cnc(-c2ccccn2)nc1Oc1ccccc1	?	-4.1%	-12.6%	-31.0	5.6%
Cc1cccc(N2C(=O)CS(=O)(=O)C23C(=O)N(C)c2ccccc23)c1 (stereo not drawn)	.	.	-15.1%	-9.7	21.8%[46.1 µM]
CCCCN(CC)CCCNC(=O)CCN1N=C(c2ccc(OC)cc2)CCC1=O	.	.	0.1%	-29.3	3.8%[46.1 µM]
Cc1cc(C)c2c(n1)sc1c(=O)n(-c3cc(Cl)ccc3C)nnc12	9.6%[46.1 µM]	.	-17.7%	-60.4*	11.2%[46.1 µM]
CC(C)c1ccc(C(=O)Nc2ccc(-c3nc4ccccc4s3)c(Cl)c2)cc1	-4.6%[46.1 µM]	.	-21.8%	-6.9	18.8%[46.1 µM]
O=C(NCC1Cc2cccc(-c3ncccn3)c2O1)C1CCCO1 (stereo not drawn)	.	.	-2.1%	.	.
COCCn1c(SCC(=O)Nc2ccc(Br)cc2)nc2c([nH]c3ccccc32)c1=O	.	.	1.2%	23.2	-25.6%[46.1 µM]
COc1ccccc1-c1cc(NC(C)=O)c2ncc(-c3cccc(C(F)(F)F)c3)n2c1	.	.	-27.8%	14.7	.
Cc1ccc(/C=C2/C(=O)NC(=O)N(CCc3ccc(F)cc3)C2=O)o1	?	18.3%	25.1µM*	173.1	-19.7%
CN1CCN(c2ncc3nc(-c4cn(C)c5ccccc45)c(=O)n(-c4ccccc4)c3n2)CC1	.	.	-13.6%	.	.
